Measured values: the supplement of paper PMC6953052
“And” between values parts separate entries of the source, which are not always exact repeats. Equal values may be shown once. ± gives the standard deviation of the averaged measurements. In all, about 1,700 compounds were measured (“fraction of GFP-LC3-positive cells (≥5 vesicles/cell)”: median about 0.058, highest 2% from about 0.59 on). This excerpt belongs to a sample that is enriched for the highest values.

What follows are molecules tested on CbCln3 +/+ GFP-LC3 cerebellar neuronal cells (assay: fraction of GFP-LC3-positive cells (≥5 vesicles/cell); higher = more autophagosome accumulation).
Method in brief: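 Wild-type or mutant CbCln3 cerebellar cells stably expressing GFP-LC3 (2 × 10^3/well, 384-well) received ~50 nL compound in DMSO by pin transfer, in duplicate, for 24 h at 33 °C. Hoechst 33342 and LysoTracker Red were added for the final 30 min before 3.2% PFA fixation and 10× imaging of three fields per well. CellProfiler counted GFP-LC3 vesicles per cell. The value is the fraction of cells with 5 or more vesicles, averaged over duplicates, with out-of-focus images excluded.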

SMILES	fraction of GFP-LC3-positive cells
Cc1c(OCC(F)(F)F)ccnc1CS(=O)c1nc2ccccc2[nH]1 (centres undefined) [Lansoprazole]	0.0343
COC1=CC(=O)C[C@@H](C)[C@]12Oc1c(Cl)c(OC)cc(OC)c1C2=O [Griseofulvin]	0.172
Cc1ncc(C[n+]2csc(CCO)c2C)c(N)n1.Cl.[Cl-] [Thiamine hydrochloride]	0.0725
CC[C@H](C)C(=O)O[C@H]1C[C@@H](C)C=C2C=C[C@H](C)[C@H](CC[C@@H]3C[C@@H](O)CC(=O)O3)[C@H]21 [Mevinolin (lovastatin)]	0.203
CC(C)(Oc1ccc(C2CC2(Cl)Cl)cc1)C(=O)O (centres undefined) [Ciprofibrate]	0.0359
CCN(CC)C(=O)N1CCN(C)CC1.O=C(O)CC(O)(CC(=O)O)C(=O)O [Diethylcarbamazine citrate]	0.0418
CC(=O)O[C@H]1C(=O)[C@@]2(C)[C@H]([C@H](OC(=O)c3ccccc3)[C@]3(O)C[C@H](OC(=O)[C@H](O)[C@@H](NC(=O)c4ccccc4)c4ccccc4)C(C)=C1C3(C)C)[C@]1(OC(C)=O)CO[C@@H]1C[C@@H]2O [Paclitaxel]	0.642
CC(=O)O[C@H]1C(=O)[C@@]2(C)C([C@H](OC(=O)c3ccccc3)[C@]3(O)C[C@H](OC(=O)[C@H](O)[C@@H](NC(=O)c4ccccc4)c4ccccc4)C(C)=C1C3(C)C)[C@]1(OC(C)=O)CO[C@@H]1C[C@@H]2O (some centres undefined) [taxol =paclitaxel]	0.536
CS(=O)c1ccc(-c2nc(-c3ccc(F)cc3)c(-c3ccncc3)[nH]2)cc1 (centres undefined)	0.023
Cc1cnc(C(=O)NCCc2ccc(S(=O)(=O)NC(=O)NC3CCCCC3)cc2)cn1 [Glipizide]	0.057
CCOC(=O)n1ccn(C)c1=S [Carbimazole]	0.0518
N=C(N)NCC1COC2(CCCCC2)O1.N=C(N)NCC1COC2(CCCCC2)O1.O=S(=O)(O)O (centres undefined) [Guanadrel sulfate]	0.041
CC/C=C/C/C=C/C/C=C/CCCCCCCCCC(=O)O [Eicosatrienoic acid (20:3 N-3)]	0.0456
CCCCC/C=C/C/C=C/CCCCCCCCCCCC(=O)O [13(Z),16(Z)-Docosadienoic acid]	0.0709
CC(=O)OCC(=O)[C@@]1(OC(C)=O)[C@@H](C)C[C@H]2[C@@H]3C[C@H](F)C4=CC(=O)C=C[C@]4(C)[C@@]3(F)[C@@H](O)C[C@@]21C [Diflorasone Diacetate]	0.085
O=C1Cc2c([nH]c3ccc(Br)cc23)-c2ccccc2N1	0.0413
CCCNC(=O)[C@H]1O[C@@H]1C(=O)N[C@H](C(=O)N1CCC[C@H]1C(=O)OC)C(C)CC (some centres undefined)	0.399 and 0.352
CNCCC(Oc1ccccc1OC)c1ccccc1.Cl (centres undefined) [Nisoxetine hydrochloride]	0.0525
C[C@@H](O)[C@H]1C(=O)N2C(C(=O)O)=C(S[C@@H]3CN[C@H](C(=O)N(C)C)C3)[C@H](C)[C@H]12 [Meropenem]	0.0612
Nc1ccc(C(=O)NCC(=O)O)cc1 [Aminohippuric acid]	0.0809
COc1ccc(Cl)cc1C(=O)NCCc1ccc(S(=O)(=O)NC(=O)NC2CCCCC2)cc1	0.0797
CC(C)Cc1ccc([C@H](C)C(=O)O)cc1 [S-(+)-ibuprofen]	0.0447
O=[N+]([O-])c1cccc2c(Br)n[nH]c12 [Bromo-7-nitroindazole [3-Bromo-7-nitroindazole]]	0.0548
C1COC(NC(C2CC2)C2CC2)=N1.C1COC(NC(C2CC2)C2CC2)=N1.O=C(O)/C=C/C(=O)O [Rilmenidine hemifumarate]	0.0609
COc1ccc2c(c1)c(CC(=O)N1CCOCC1)c(C)n2C(=O)c1ccc(Cl)cc1	0.0513 ± 0.01

SMILES	fraction of GFP-LC3-positive cells
CCCCCCCCCCCCCCCCC(=O)O [Heptadecanoic acid]	0.0793
C[N+](C)(C)CCOC(N)=O.[Cl-] [Carbachol]	0.0698
Cn1cc(C2=C(c3cn(CCCSC(=N)N)c4ccccc34)C(=O)NC2=O)c2ccccc21	0.845 ± 0.071
CN(C)CCCn1cc(C2=C(c3c[nH]c4ccccc34)C(=O)NC2=O)c2ccccc21	0.0883 and 0.0921
COc1ccc(CCN(C)CCCC(C#N)(c2ccc(OC)c(OC)c2)C(C)C)cc1OC.Cl (centres undefined) [Verapamyl hydrochloride]	0.0534
COC(=O)[C@H]1[C@H]2C[C@H]3c4[nH]c5ccccc5c4CCN3C[C@@H]2CC[C@@H]1O.Cl [Corynanthine hydrochloride]	0.0351
Nc1nc(S)c2ncn([C@@H]3O[C@H](CO)[C@@H](O)[C@H]3O)c2n1 [Thioguanosine]	0.131
Nc1ncn(C2O[C@H](CO)[C@@H](O)[C@H]2O)c(=O)n1 (some centres undefined) [Azacytidine-5]	0.745
NC(=O)c1ncn([C@@H]2O[C@H](CO)[C@@H](O)[C@H]2O)n1 [Ribavirin]	0.033
C[C@]12CCC(=O)C=C1CC[C@@H]1[C@@H]2[C@@H](O)C[C@@]2(C)[C@H]1CC[C@]2(O)C(=O)CO [Hydrocortisone base]	0.049
C[C@@H](N)[C@H]1CC[C@H](C(=O)Nc2ccncc2)CC1	0.074
CNCCC=C1c2ccccc2CCc2ccccc21.Cl [Nortriptyline hydrochloride]	0.0533
Cc1nccn1CC1CCc2c(c3ccccc3n2C)C1=O.Cl (centres undefined) [Ondansetron Hydrochloride]	0.03
CCCCCCCCCCCCCCCCCCCCCCC(=O)O [Tricosanoic acid]	0.0481
Cc1cc(CC(=O)[O-])n(C)c1C(=O)c1ccc(Cl)cc1.[Na+] [Zomepirac sodium salt]	0.0585
CC(COc1ccccc1)N(CCCl)Cc1ccccc1.Cl (centres undefined) [Phenoxybenzamine hydrochloride]	0.139
Cc1cc(C(C)(C)C)cc(C)c1CC1=NCCN1.Cl [Xylometazoline hydrochloride]	0.0933
Cc1ccc(Cl)c(Nc2ccccc2C(=O)[O-])c1Cl.O.[Na+] [Meclofenamic acid sodium salt monohydrate]	0.0498
CCCC[C@@H](C)/C=C(C)/C=C(\C)C(=O)NC1=C[C@@](O)(/C=C/C=C/C=C/C(=O)NC2=C(O)CCC2=O)[C@@H]2O[C@@H]2C1=O [manumycin A]	0.695
COc1ccccc1OCC(O)COC(N)=O (centres undefined) [Methocarbamol]	0.0551
COc1cc(C(=O)OCCCN2CCCN(CCCOC(=O)c3cc(OC)c(OC)c(OC)c3)CC2)cc(OC)c1OC.Cl.Cl [Dilazep dihydrochloride]	0.0467
COc1cc(/C=C/C(=O)N2CCC=CC2=O)cc(OC)c1OC [Piperlongumine]	0.781
COC(=O)[C@H]1[C@H]2C[C@@H]3c4[nH]c5cc(OC)ccc5c4CCN3C[C@H]2C[C@@H](OC(=O)/C=C/c2cc(OC)c(OC)c(OC)c2)[C@@H]1OC [Rescinnamin]	0.134
COc1ccc2c(c1OC)C(=O)O[C@@H]2[C@H]1c2c(cc3c(c2OC)OCO3)CCN1C [Noscapine]	0.0895
COC(=O)/C=C/c1cc(O)ccc1O	0.852

SMILES	fraction of GFP-LC3-positive cells
Oc1cc(O)cc(/C=C/c2ccc(O)c(O)c2)c1	0.173
Oc1cc(O)cc(/C=C/c2ccc(O)c(O)c2)c1 [Piceatannol]	0.357
COc1ccc(C(=O)c2ccccc2)c(O)c1 [Oxybenzone]	0.0797
CCCCCCCC/C=C\CCCCCCCCOC[C@H](COP(=O)([O-])OCC[N+](C)(C)C)OC(C)=O	0.0408 ± 0.0017
C[n+]1cccc(C(=O)[O-])c1 [Trigonelline]	0.042
Cn1cnc2c(NCc3ccccc3)nc(NCCO)nc21 [olomoucine]	0.058
Cn1cnc2c(NCc3ccccc3)nc(NCCO)nc21	0.0719
O.O.O=c1c(O)c(-c2ccc(O)c(O)c2)oc2cc(O)cc(O)c12 [Quercetine dihydrate]	0.0843
CCCC[C@@H](C=O)NC(=O)[C@H](CC(C)C)NC(=O)[C@H](CC(C)C)NC(C)=O	0.926
CSCC[C@@H](C=O)NC(=O)[C@H](CC(C)C)NC(=O)[C@H](CC(C)C)NC(C)=O	0.0674
CC(=O)N[C@@H](CC(C)C)C(=O)N[C@@H](CC(C)C)C(=O)N[C@H](C=O)CCCNC(=N)N [Leupeptin]	0.0499
Nc1ccn([C@H]2CC[C@@H](CO)O2)c(=O)n1 [Zalcitabine]	0.11
O=C1C=CC(=O)c2c1ccc1c2ccc2ccccc21 [Chrysene-1,4-quinone]	0.597
O=C1CCc2c(ccc3ccccc23)O1 [Splitomycin]	0.0416
CCCCCCCCCCC(=O)O [Undecanoic acid]	0.0729
CC(=O)Oc1cc(C(C)C)c(OCCN(C)C)cc1C.Cl [Moxisylyte hydrochoride]	0.0756
CS(=O)(=O)c1ccc([C@@H](O)[C@@H](CO)NC(=O)C(Cl)Cl)cc1 [Thiamphenicol]	0.0366
COc1ccc(CC(N)C(=O)N[C@H]2[C@@H](O)[C@H](n3cnc4c(N(C)C)ncnc43)O[C@@H]2CO)cc1 (some centres undefined) [puromycin]	0.276
N=C(N)N1CCc2ccccc2C1.N=C(N)N1CCc2ccccc2C1.O=S(=O)(O)O [Debrisoquin sulfate]	0.0501
C/C=C(/C(=C/C)c1ccc(O)cc1)c1ccc(O)cc1 [Dienestrol]	0.14
CCCCC/C=C/C/C=C/CCCCCCCCCCC(=O)O [12(Z), 15(Z)-Heneicosadienoic acid]	0.0338
NC(CO)(CO)CO.O=C(c1ccccc1)c1ccc2n1CCC2C(=O)O (centres undefined) [Ketorolac tromethamine]	0.0452
CC(C)(C)NCC(O)COc1cccc2c1CC(O)C(O)C2 (centres undefined) [Nadolol]	0.0452
O=C(O)c1ccccc1Nc1ccccc1	0.0543
